# Test results from PubChem BioAssay (NCI).
# About 83,000 compounds went through this panel and 20% of them were active in at least one assay; those are over-represented in the sample as a whole.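 Cell lines were cultured in 96-well plates, exposed to a single compound concentration, and assessed for percent growth 48 hours later.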 A number with no mark means an inactive call. The source made the active and inactive calls. How the source made its calls: active means growth percent below 10; inactive means the rest.
# System: NCI-H522 lung
# Experiment: NCI-60 one-dose screen, 48 h (100 = growth as untreated, 0 = no growth, -100 = all killed)
# Conditions: 10 µM unless noted
row,SMILES,growth
1,CCC1CCc2nc3sc(C(=O)Nc4ccccc4F)c(N)c3cc2C1 (stereo unspecified),71.9%
2,Cc1nn(-c2ccc(Cl)cc2)c(=O)n1CCOc1ccccc1Cl,116%
3,COc1cc(/C=C2\CCCC3=C2NC(C)=NC3c2cc(OC)c(OC)c(OC)c2)cc(OC)c1OC (stereo unspecified),51.8%
4,c1ccc([P+](CCC[P+](c2ccccc2)(c2ccccc2)c2ccccc2)(c2ccccc2)c2ccccc2)cc1,43.1%
5,CC1=C(C#N)C(C)(C)C(C#N)=C(C)N1,104%
6,COc1cc(C(=O)OCCCCCCCCCCC[P+](c2ccccc2)(c2ccccc2)c2ccccc2)ccc1O,-50.3% (active)
7,Nc1c(C(=O)Nc2ccccc2)sc2nc3c(cc12)CCCCC3,30.2%
8,COc1cccc(C2CC(=O)Nc3c2c(C)nn3-c2nc3ccccc3[nH]2)c1OC (stereo unspecified),87.8%
9,COc1cc(C(=O)/C=C/c2cc(C(=O)c3cc(OC)c(OC)c(OC)c3)ccc2OC)ccc1N,-58.9% (active)
10,COc1ccc(NC(=O)c2cc3ccccc3nc2Nc2cc(OC)c(OC)c(OC)c2)cc1,57.2%
11,O=S(=O)(O)CCl,77.8%
12,O=C(CN1CCOCC1)Nc1ccc(-c2nc3ccccc3s2)cc1,94.5%
13,COc1cc(/C=C\c2cc(OC)c(OC)c(OC)c2)cc(N/C=C\C(=O)c2c[nH]c3ccccc23)c1OC,-76.9% (active)
14,CC(C)C[C@H](NC(=O)[C@@H](Cc1ccccc1)n1ccc(Nc2ccccc2)cc1=O)B(O)O,-53.7% (active)
15,Cc1ccc2c(c1)C(=O)C(c1c(-c3[nH]c(=O)c4ccc(C)cc4c3O)c(O)c3ccccc3c1O)=NC2=O,7.58% (active)
16,C=CCn1c(C)nc2ccc(Nc3nc(Nc4ccc(F)cc4)nc4ccccc34)cc21,57.9%
17,COc1ccccc1CNCCCN1C(=O)c2ccc3c4c(ccc(c24)C1=O)C(=O)N(CCCNCCCCNCCCCN)C3=O,-40.8% (active)
18,COc1ccc2c(c1)C(=O)/C(=C/c1ccc(O)cc1)O2,-97.9% (active)
19,COc1ccc(-c2cn[nH]c2-c2cc(OC)c3c(c2)OCO3)cc1,-43.9% (active)

row,SMILES,growth
1,CCCCCCCCCCCCNC(=S)N/N=C/c1ccc(Cl)c(Cl)c1,65.7%
2,O=C1Nc2ccc(Br)cc2C1=N/C=c1\[nH]c(=O)/c(=C/c2ccc(Cl)cc2)s1,89.3%
3,O=C(CNc1c(Cl)cccc1Cl)Nc1ccc(-c2nc3ccccc3s2)cc1,-93.4% (active)
4,CCn1c(=O)c2c(=O)c3c4c(oc3oc2c2ccccc21)C(=O)c1ccccc1C4=O,65.5%
5,CN1CCN(c2ccc3cc(-c4nc5ccccc5[nH]4)c(=O)oc3c2)CC1,94.9%
6,COc1ccc(OC)c(C(=O)c2oc3ccc(Br)cc3c2N)c1,-2.14% (active)
7,Cc1ccc(Cn2c(-c3nonc3N)nc3ccccc32)cc1,66.4%
8,Cc1ccc(S(=O)(=O)NCCCNc2nccc(-c3c(-c4ccccc4)nc4sccn34)n2)cc1,54.1%
9,COC1=CC(c2ccc[nH]2)=N/C1=C\c1[nH]c(C)c(C(=O)CCCCC(=O)Oc2ccc3c(c2)CCC2C3CC[C@]3(C)[C@@H](O)CC[C@@H]23)c1C (stereo partly specified),12.9%
10,Cc1cccc(NC(=O)c2sc3nc4c(cc3c2N)CCC4)c1C,-16.5% (active)
11,Nc1c(C(=O)Nc2c(Cl)cccc2Cl)sc2nc3c(cc12)CCCCC3,40.1%
12,COc1cc(OC)c(C(=O)/C=C/c2ccc(C(F)(F)F)cc2)c(OC)c1,28.8%
13,Cn1c(-c2nonc2NC(=O)c2ccc(F)cc2)nc2ccccc21,95.2%
14,CCOC(=O)C1=C(CSC(=S)N(C2CCCCC2)C2CCCCC2)N(C)C(=O)NC1c1ccccc1 (stereo unspecified),58.1%
15,COC12CC(=O)C(C(C)=O)=C(O)C1(C)c1c(O)c(C)c(O)c(C(C)=O)c1O2 (stereo unspecified),70.1%
16,COc1ccc(C2=CC(c3ccc(Oc4ccnc5cc(Cl)ccc45)c(OC)c3)c3c(nc(OC)[nH]c3=O)N2)cc1 (stereo unspecified),75.7%
17,COc1ccc(Cn2cc(COc3cc(/C=C/C(=O)c4cc(OC)c(OC)c(OC)c4)ccc3OC)nn2)cc1,41.6%
18,O=C(Nc1ccc(OCc2nnc(-c3ccc(Cl)cc3)o2)c(F)c1)Nc1ccc(Cl)c(Cl)c1,40.4%
19,O=C(CNc1ccc(Cl)cc1)Nc1ccc(-c2nc3ccccc3s2)cc1,-94.5% (active)

# System: A549/ATCC NSCLC
# Experiment: as above
# Conditions: 10 µM unless noted
row,SMILES,growth
1,CCC1CCc2nc3sc(C(=O)Nc4ccccc4F)c(N)c3cc2C1 (stereo unspecified),79.5%
2,Cc1nn(-c2ccc(Cl)cc2)c(=O)n1CCOc1ccccc1Cl,89.9%
3,COc1cc(/C=C2\CCCC3=C2NC(C)=NC3c2cc(OC)c(OC)c(OC)c2)cc(OC)c1OC (stereo unspecified),16.2%
4,c1ccc([P+](CCC[P+](c2ccccc2)(c2ccccc2)c2ccccc2)(c2ccccc2)c2ccccc2)cc1,86.9%
5,CC1=C(C#N)C(C)(C)C(C#N)=C(C)N1,101%
6,COc1cc(C(=O)OCCCCCCCCCCC[P+](c2ccccc2)(c2ccccc2)c2ccccc2)ccc1O,-8.01% (active)
7,Nc1c(C(=O)Nc2ccccc2)sc2nc3c(cc12)CCCCC3,18.4%
8,COc1cccc(C2CC(=O)Nc3c2c(C)nn3-c2nc3ccccc3[nH]2)c1OC (stereo unspecified),34.4%
9,COc1cc(C(=O)/C=C/c2cc(C(=O)c3cc(OC)c(OC)c(OC)c3)ccc2OC)ccc1N,18.5%
10,COc1ccc(NC(=O)c2cc3ccccc3nc2Nc2cc(OC)c(OC)c(OC)c2)cc1,50.4%
11,O=S(=O)(O)CCl,103%
12,O=C(CN1CCOCC1)Nc1ccc(-c2nc3ccccc3s2)cc1,93.8%
13,COc1cc(/C=C\c2cc(OC)c(OC)c(OC)c2)cc(N/C=C\C(=O)c2c[nH]c3ccccc23)c1OC,84.3%
14,CC(C)C[C@H](NC(=O)[C@@H](Cc1ccccc1)n1ccc(Nc2ccccc2)cc1=O)B(O)O,17%
15,Cc1ccc2c(c1)C(=O)C(c1c(-c3[nH]c(=O)c4ccc(C)cc4c3O)c(O)c3ccccc3c1O)=NC2=O,21.8%
16,C=CCn1c(C)nc2ccc(Nc3nc(Nc4ccc(F)cc4)nc4ccccc34)cc21,52.1%
17,COc1ccccc1CNCCCN1C(=O)c2ccc3c4c(ccc(c24)C1=O)C(=O)N(CCCNCCCCNCCCCN)C3=O,-3.81% (active)
18,COc1ccc2c(c1)C(=O)/C(=C/c1ccc(O)cc1)O2,91.8%
19,COc1ccc(-c2cn[nH]c2-c2cc(OC)c3c(c2)OCO3)cc1,19.8%

row,SMILES,growth
1,CCCCCCCCCCCCNC(=S)N/N=C/c1ccc(Cl)c(Cl)c1,103%
2,O=C1Nc2ccc(Br)cc2C1=N/C=c1\[nH]c(=O)/c(=C/c2ccc(Cl)cc2)s1,85.3%
3,O=C(CNc1c(Cl)cccc1Cl)Nc1ccc(-c2nc3ccccc3s2)cc1,85.7%
4,CCn1c(=O)c2c(=O)c3c4c(oc3oc2c2ccccc21)C(=O)c1ccccc1C4=O,82.4%
5,CN1CCN(c2ccc3cc(-c4nc5ccccc5[nH]4)c(=O)oc3c2)CC1,90.3%
6,COc1ccc(OC)c(C(=O)c2oc3ccc(Br)cc3c2N)c1,12.2%
7,Cc1ccc(Cn2c(-c3nonc3N)nc3ccccc32)cc1,57.3%
8,Cc1ccc(S(=O)(=O)NCCCNc2nccc(-c3c(-c4ccccc4)nc4sccn34)n2)cc1,58.4%
9,COC1=CC(c2ccc[nH]2)=N/C1=C\c1[nH]c(C)c(C(=O)CCCCC(=O)Oc2ccc3c(c2)CCC2C3CC[C@]3(C)[C@@H](O)CC[C@@H]23)c1C (stereo partly specified),52.6%
10,Cc1cccc(NC(=O)c2sc3nc4c(cc3c2N)CCC4)c1C,18.6%
11,Nc1c(C(=O)Nc2c(Cl)cccc2Cl)sc2nc3c(cc12)CCCCC3,50.3%
12,COc1cc(OC)c(C(=O)/C=C/c2ccc(C(F)(F)F)cc2)c(OC)c1,53.5%
13,Cn1c(-c2nonc2NC(=O)c2ccc(F)cc2)nc2ccccc21,98.1%
14,CCOC(=O)C1=C(CSC(=S)N(C2CCCCC2)C2CCCCC2)N(C)C(=O)NC1c1ccccc1 (stereo unspecified),47.2%
15,COC12CC(=O)C(C(C)=O)=C(O)C1(C)c1c(O)c(C)c(O)c(C(C)=O)c1O2 (stereo unspecified),64.8%
16,COc1ccc(C2=CC(c3ccc(Oc4ccnc5cc(Cl)ccc45)c(OC)c3)c3c(nc(OC)[nH]c3=O)N2)cc1 (stereo unspecified),65.5%
17,COc1ccc(Cn2cc(COc3cc(/C=C/C(=O)c4cc(OC)c(OC)c(OC)c4)ccc3OC)nn2)cc1,60.1%
18,O=C(Nc1ccc(OCc2nnc(-c3ccc(Cl)cc3)o2)c(F)c1)Nc1ccc(Cl)c(Cl)c1,32.2%
19,O=C(CNc1ccc(Cl)cc1)Nc1ccc(-c2nc3ccccc3s2)cc1,89%
